Assay [1] addresses Albumin (Bos taurus) (UniProt P02769). The assay can be described thus: compounds binding labelled BSA control protein – biochemical, small-molecule microarray, Alexa647 label, 635/667 nm fluorescence, artefact control for SMM control protein annotation, profiling panel (AID 1118).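 Also: score merges 667 nm emission intensity and signal-to-noise per printed compound spot.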 The conditions noted are these: BSA-A647 binding, fluorescence 635 nm, higher = more signal.
A short description of assay [2]: probe aXIP binding to arrayed compounds – biochemical, NeuroSMM set, 635/667 nm fluorescence, primary screen (AID 1119).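 Also: probe is the protein aXip251-270 applied at 1 µg/mL to compound-printed slides; binding of probe to printed compounds measured as 667 nm fluorescence plus signal to noise.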 The conditions noted are these: small-molecule microarray, higher = more signal, called active from +8 up or from −8 down.
Assay [3] in a line: probe aNOTCH3 binding on compound microarray – biochemical, small-molecule microarray, 635/667 nm fluorescence, primary screen (AID 1120).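 Also: probe is a biotin-tagged antibody raised against NOTCH3 rather than NOTCH3 protein; score merges spot fluorescence near 667 nm with spot signal to noise.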 The conditions noted are these: higher = more signal.
Assay [4] is described as follows: probe aNOTCH2 binding on compound microarray – biochemical, small-molecule microarray, 635/667 nm fluorescence, primary screen (AID 1121).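 Also: score merges feature fluorescence read at 667 nm with its signal to noise.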 The conditions noted are these: higher = more signal.
In assay [5] the target is Carbonic anhydrase 2 (Homo sapiens) (UniProt P00918). Put plainly: compounds binding carbonic anhydrase 2 – biochemical, small-molecule microarray, Alexa647-labelled CAII, profiling panel (AID 1122). The following applies: CAII-A647 binding fluorescence, higher = more signal.
Assay [6] is described as follows: COS7 lysate on small-molecule microarray, probe aHis, 635 nm (AID 1123).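 Also: z-score combines 667nm fluorescence intensity with signal-to-noise per printed compound spot.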 The conditions noted are these: COS7 cell lysate, fluorescence, higher = more signal.
Assay [7] is described as follows: probe aLAP1 signal on lysate-treated microarray – cell lysate, small-molecule microarray, COS7 lysate, primary screen (AID 1124).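 Also: lysate comes from COS7 cells expressing LAP1 and is applied at 0.3 µg/mL; score merges spot fluorescence near 667 nm with signal-to-noise over triplicate slides.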 The conditions noted are these: probe aLAP1, fluorescence, higher = more signal.
The test system of assay [8] is Sam68 (KHDRBS1). The assay can be described thus: compounds binding KHDRBS1 protein – biochemical, small-molecule microarray, 635 nm fluorescence, primary screen (AID 1125).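 Also: score merges 667 nm channel intensity with signal to noise over triplicate slides.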 The following applies: higher = more signal.
Assay [9] concerns Chordin-like protein 2 (CHRDL2). The assay can be described thus: compounds binding chordin-like 2 – biochemical, small-molecule microarray, 635 nm fluorescence, primary screen (AID 1126).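 Also: printed compound slides probed with Chrdl2 protein at 4 µg/mL for 1 h at 4 C; score merges 667 nm emission intensity with signal to noise over three replicate slides.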 The conditions noted are these: fluorescence 635 nm, higher = more signal.
Assay [10] has as its target Concanavalin-A (Canavalia ensiformis) (UniProt P02866). Put plainly: compounds binding concanavalin A lectin – biochemical, small-molecule microarray, Alexa647 label, 635 nm, artefact control for SMM control protein annotation, primary screen (AID 1127).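 Also: z combines 667 nm emission intensity with signal-to-noise across three replicate slides.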 The conditions noted are these: ConA-A647 binding fluorescence, higher = more signal.
Assay [11] can be described thus: compounds binding Alexa647 anti-His antibody – biochemical, small-molecule microarray, 635 nm fluorescence, artefact control for SMM control protein annotation, primary screen (AID 1128).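 Also: score merges feature fluorescence with signal-to-noise for each printed compound spot.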 The conditions noted are these: higher = more signal.
Assay [12] relates to Human papillomavirus type 1a E7 protein (residues 1-88). The assay can be described thus: HPV1a E7 small-molecule binders, primary screen, biochemical, small-molecule microarray, residues 1-88, 635 nm (AID 1129). The conditions noted are these: small-molecule microarray binding, fluorescence 635 nm; higher = more signal.
The target of assay [13] is Focal adhesion kinase 1 (Homo sapiens) (UniProt Q05397). The assay can be described thus: PTK2 protein binding on printed compound slides – biochemical, small-molecule microarray, 635/667 nm fluorescence, BSA, DTT, primary screen (AID 1130).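 Also: composite of spot emission at 667 nm and signal to noise over triplicate slides.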 The conditions noted are these: 635 nm fluorescence, higher = more signal.
Chain of Focal adhesion kinase 1 (Homo sapiens) (Q05397 whole entry, looked up): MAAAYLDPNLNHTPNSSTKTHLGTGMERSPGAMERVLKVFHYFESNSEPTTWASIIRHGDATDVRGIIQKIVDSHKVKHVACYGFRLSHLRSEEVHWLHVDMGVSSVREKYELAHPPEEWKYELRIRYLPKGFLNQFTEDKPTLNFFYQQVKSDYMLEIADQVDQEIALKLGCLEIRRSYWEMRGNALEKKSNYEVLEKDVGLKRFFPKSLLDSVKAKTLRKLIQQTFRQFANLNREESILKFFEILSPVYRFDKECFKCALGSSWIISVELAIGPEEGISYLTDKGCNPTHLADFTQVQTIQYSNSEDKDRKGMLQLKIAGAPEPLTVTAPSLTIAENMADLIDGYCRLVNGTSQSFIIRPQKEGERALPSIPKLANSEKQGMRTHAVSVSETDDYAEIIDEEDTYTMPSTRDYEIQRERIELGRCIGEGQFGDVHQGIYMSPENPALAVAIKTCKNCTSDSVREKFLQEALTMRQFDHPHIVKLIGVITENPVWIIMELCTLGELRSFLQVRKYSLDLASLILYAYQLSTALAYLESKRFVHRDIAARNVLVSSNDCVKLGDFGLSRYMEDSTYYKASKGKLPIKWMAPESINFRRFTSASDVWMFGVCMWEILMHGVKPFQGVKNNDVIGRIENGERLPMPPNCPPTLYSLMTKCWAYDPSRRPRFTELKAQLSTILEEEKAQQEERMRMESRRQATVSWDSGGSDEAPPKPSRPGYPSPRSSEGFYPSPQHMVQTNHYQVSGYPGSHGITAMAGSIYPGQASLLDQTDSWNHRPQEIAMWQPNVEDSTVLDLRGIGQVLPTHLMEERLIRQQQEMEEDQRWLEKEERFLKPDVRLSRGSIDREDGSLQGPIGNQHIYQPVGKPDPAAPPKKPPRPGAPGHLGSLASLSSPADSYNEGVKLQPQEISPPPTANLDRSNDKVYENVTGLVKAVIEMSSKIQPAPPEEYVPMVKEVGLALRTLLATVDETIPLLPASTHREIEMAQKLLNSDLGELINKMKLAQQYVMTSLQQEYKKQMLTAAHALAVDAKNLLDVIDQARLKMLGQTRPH
Assay [14] has as its system Fibrinogen (Alexa647-labelled). The assay can be described thus: Alexa647-fibrinogen binding to printed small molecules – biochemical, small-molecule microarray, 635/667 nm fluorescence, artefact control for SMM control-protein annotation, profiling panel (AID 1131).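 Also: z-score merges 667 nm fluorescence with per-spot signal-to-noise over triplicate slides.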 The following applies: fibrinogen-A647 binding fluorescence, higher = more signal.
Assay [15] deals with Follistatin (Homo sapiens) (UniProt P19883). The assay can be described thus: FST protein binding to printed compounds – biochemical, small-molecule microarray, 635/667 nm fluorescence, primary screen (AID 1132). The following applies: 635 nm fluorescence, higher = more signal.
Chain of Follistatin (Homo sapiens) (P19883 whole entry, looked up): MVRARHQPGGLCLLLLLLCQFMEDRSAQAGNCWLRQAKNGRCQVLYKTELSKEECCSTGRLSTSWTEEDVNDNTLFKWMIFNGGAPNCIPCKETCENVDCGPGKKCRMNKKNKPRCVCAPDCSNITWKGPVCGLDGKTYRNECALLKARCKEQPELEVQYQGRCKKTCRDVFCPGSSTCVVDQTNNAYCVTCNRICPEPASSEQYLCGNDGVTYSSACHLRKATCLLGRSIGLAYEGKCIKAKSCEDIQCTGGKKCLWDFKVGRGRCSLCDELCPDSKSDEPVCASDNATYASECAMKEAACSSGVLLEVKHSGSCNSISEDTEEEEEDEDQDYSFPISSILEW
Assay [16] deals with Fibroblast growth factor 2 (Homo sapiens) (UniProt P09038). The assay can be described thus: basic fibroblast growth factor binding to printed compounds – biochemical, small-molecule microarray, 635/667 nm fluorescence, primary screen (AID 1133). The following applies: FGF2, fluorescence 635/667, higher = more signal.
Chain of Fibroblast growth factor 2 (Homo sapiens) (P09038 whole entry, looked up): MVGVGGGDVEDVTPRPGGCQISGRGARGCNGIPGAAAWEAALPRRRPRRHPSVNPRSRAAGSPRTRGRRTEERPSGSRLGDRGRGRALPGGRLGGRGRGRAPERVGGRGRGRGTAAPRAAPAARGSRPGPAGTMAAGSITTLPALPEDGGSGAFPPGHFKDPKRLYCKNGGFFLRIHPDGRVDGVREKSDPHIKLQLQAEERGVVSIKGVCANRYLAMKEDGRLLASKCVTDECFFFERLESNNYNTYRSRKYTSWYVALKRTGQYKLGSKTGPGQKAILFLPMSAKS
Assay [17] is described as follows: JC-1 mitochondrial potential readout, lung cancer cells – cell-based, A549, JC-1 fluorescence, basal, 24 h, 100 nL, profiling panel (AID 1138).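 Also: A549 lung adenocarcinoma cells under basal conditions with no added stimulus; test concentration not given here.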 The conditions noted are these: higher = more signal.
The subject of assay [18] is Lefty1. The assay can be described thus: Lefty1 protein binding to printed compounds – biochemical, small-molecule microarray, 635/667 nm fluorescence, primary screen (AID 1139). The following applies: fluorescence 635/667, higher = more signal.
The test system of assay [19] is wheat germ agglutinin (Triticum aestivum), Alexa647-labelled. Put plainly: Alexa647-WGA lectin binding to printed small molecules – biochemical, small-molecule microarray, 635/667 nm fluorescence, artefact control for SMM control-protein annotation, profiling panel (AID 1140).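 Also: score merges 667 nm feature emission with signal to noise over triplicate slides.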 The following applies: WGA-A647 binding, 635 nm fluorescence, higher = more signal.
The target of assay [20] is Luciferin 4-monooxygenase (Photinus pyralis) (UniProt P08659). The assay can be described thus: inhibition of purified Photinus pyralis luciferase – biochemical, luminescence, purified enzyme, 2006 set, primary screen (AID 1141).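 Also: cell-free assay with purified firefly luciferase at 100 ng per well in PBS; test concentration not given here.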 The conditions noted are these: purified firefly luciferase, SteadyGlo luminescence, 30 min; higher = more signal, called active from +8 up or from −8 down.
Chain of Luciferin 4-monooxygenase (Photinus pyralis) (P08659 whole entry, looked up): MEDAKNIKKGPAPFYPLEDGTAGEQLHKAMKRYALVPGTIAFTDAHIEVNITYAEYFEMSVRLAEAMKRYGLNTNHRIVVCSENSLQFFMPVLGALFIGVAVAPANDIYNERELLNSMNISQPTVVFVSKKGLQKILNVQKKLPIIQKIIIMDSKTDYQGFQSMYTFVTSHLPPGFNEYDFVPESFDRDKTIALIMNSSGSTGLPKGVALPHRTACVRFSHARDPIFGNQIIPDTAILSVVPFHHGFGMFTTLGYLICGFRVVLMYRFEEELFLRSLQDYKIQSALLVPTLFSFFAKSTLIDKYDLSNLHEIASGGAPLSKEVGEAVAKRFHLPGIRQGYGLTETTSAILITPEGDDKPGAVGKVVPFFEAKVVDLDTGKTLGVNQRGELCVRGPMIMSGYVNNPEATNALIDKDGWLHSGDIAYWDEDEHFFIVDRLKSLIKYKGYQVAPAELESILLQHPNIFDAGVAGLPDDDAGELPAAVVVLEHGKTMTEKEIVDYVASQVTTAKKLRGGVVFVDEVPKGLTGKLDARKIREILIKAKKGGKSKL

Active and inactive are the calls of the source.

Chain of Albumin (Bos taurus) (P02769 whole entry, looked up): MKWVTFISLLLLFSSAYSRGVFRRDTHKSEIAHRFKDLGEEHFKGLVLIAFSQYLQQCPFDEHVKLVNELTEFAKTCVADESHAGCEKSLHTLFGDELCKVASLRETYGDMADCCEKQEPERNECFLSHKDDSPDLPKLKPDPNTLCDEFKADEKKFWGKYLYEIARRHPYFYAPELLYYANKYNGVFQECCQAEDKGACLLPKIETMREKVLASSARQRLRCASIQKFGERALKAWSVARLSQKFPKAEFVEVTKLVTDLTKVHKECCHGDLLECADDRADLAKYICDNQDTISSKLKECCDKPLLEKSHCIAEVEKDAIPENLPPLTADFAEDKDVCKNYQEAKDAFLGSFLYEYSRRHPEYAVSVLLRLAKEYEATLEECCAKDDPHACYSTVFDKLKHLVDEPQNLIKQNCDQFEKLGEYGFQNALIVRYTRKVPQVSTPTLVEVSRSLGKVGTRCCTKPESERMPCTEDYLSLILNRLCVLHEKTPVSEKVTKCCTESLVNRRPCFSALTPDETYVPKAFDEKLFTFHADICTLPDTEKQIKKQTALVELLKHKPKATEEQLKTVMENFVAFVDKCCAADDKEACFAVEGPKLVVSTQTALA
Chain of Concanavalin-A (Canavalia ensiformis) (P02866 whole entry, looked up): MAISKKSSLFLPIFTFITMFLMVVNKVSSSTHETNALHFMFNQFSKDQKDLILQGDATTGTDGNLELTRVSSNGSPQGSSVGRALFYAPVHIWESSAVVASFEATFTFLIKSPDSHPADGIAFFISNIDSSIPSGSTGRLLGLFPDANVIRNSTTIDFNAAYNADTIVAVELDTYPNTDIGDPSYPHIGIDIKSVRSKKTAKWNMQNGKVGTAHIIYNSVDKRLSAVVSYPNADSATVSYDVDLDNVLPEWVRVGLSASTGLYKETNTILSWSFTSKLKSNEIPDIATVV

`CN1C(=O)C2C=CC(C(O)C#Cc3ccccc3)N(N3CCCCC3)C2C1=O` (stereo not given): the composite z-score in assay [1] amounted to 0.268; in assay [3] it was 1.15; in assay [4], 0.519; in [5], 0.798; in assay [6], 0.19; in assay [7], 1.3. Also, the composite z-score is -0.156 in assay [8]; 0.111 in [9]; 0.82 in assay [10]; 2.14 in assay [11]; 0.392 in assay [12]; -0.381 in assay [13]. In addition, the composite z-score in [14] was 0.933; in assay [15], 0.718; in assay [16], 0.756; in assay [18], -0.418; in assay [19] it was 1.3. In addition, in [2], the composite Z-score was 1.04 (inactive). Besides, the z-score was 0.534 in [17] and -1.69 (inactive) in assay [20].

Consider `CC(C)C(O)C1C=CC2C(=O)NC(=O)C2N1Nc1ccc(Cl)cc1Cl` (stereo not given), for which the composite z-score in [1] was 0.523; in [3] it was -0.0414; in assay [4], -0.0659; in assay [5], 0.751; in assay [6] it was 1.78; in assay [7] it was 1.33. Moreover, the composite z-score in assay [8] was 0.531; in assay [9], -0.827; in [10], -0.478; in [11] it was 1.03; in assay [12] it was 1.19; in assay [13] it was 1.08. The composite z-score in [14] was 0.921; in assay [15], 0.345; in assay [16], -0.292; in assay [18] it was -0.556; in [19] it was 1.35. Also, the composite Z-score in assay [2] is 0.449 (inactive). In addition, the z-score is -0.518 in assay [17] and -0.089 (inactive) in [20].

As for `CN1C(=O)C2C=CC(C(O)c3ccccc3)N(N(c3ccccc3)c3ccccc3)C2C1=O` (stereo not given), the composite z-score in assay [1] amounted to 0.273; in [3], 0.215; in [4], 0.105; in assay [5] it was 0.763; in [6], 0.321; in assay [7], 1.34. The composite z-score in [8] is -0.494; in assay [9], 0.781; in [10] it was -0.529; in assay [11] it was 1.95; in assay [12], -0.54; in assay [13], 0.112. The composite z-score is 0.384 in assay [14]; 1.34 in assay [15]; -0.0637 in assay [16]; 0.03 in assay [18]; 0.489 in [19]. For the same compound, the composite Z-score in [2] was 0.22 (inactive). For the same compound, the z-score was -0.516 in assay [17] and 1.07 (inactive) in assay [20].

As for `C[C@@]1([C@@H](NC(=O)c2ccc(-c3ccccc3)cc2)c2ccc(Cl)cc2)C[C@H]1C1CCCCC1`, the composite z-score in assay [1] is 0.688; in assay [3], 0.305; in assay [4], -0.0527; in assay [5] it was 0.302; in [6] it was 2.21; in assay [7], 0.0789. The composite z-score in assay [8] is 1.29; in [9], -0.564; in [10], 1.01; in assay [11], 2.1; in assay [12] it was 1.15; in assay [13] it was 0.473. The composite z-score in [14] is 0.869; in assay [15], 0.663; in assay [16] it was -0.246; in assay [18], 0.112; in assay [19] it was 0.695. The composite Z-score in [2] is -0.286 (inactive). The z-score in assay [17] is 0.532; in assay [20] it was 0.321 (inactive).

As to `O=C1C2C=CC(C(O)CCc3ccccc3)N(Nc3ccccc3F)C2C(=O)N1c1ccccc1` (stereo not given), the composite z-score in [1] was 0.955; in assay [3], 0.331; in [4], -0.0677; in [5], 0.755; in [6], 2.69; in [7], 0.185. For the same compound, the composite z-score was 1.22 in assay [8]; -0.47 in assay [9]; 0.893 in assay [10]; 1.49 in assay [11]; 1.14 in assay [12]; 1.01 in assay [13]. In addition, the composite z-score was 0.434 in assay [14]; 1.25 in [15]; -0.449 in assay [16]; 0.0364 in assay [18]; 0.548 in [19]. Besides, the composite Z-score in assay [2] is -0.585 (inactive). Besides, the z-score in assay [17] is 0.00533; in assay [20], 1.48 (inactive).

Consider `CC(=O)n1cc(C(O)C2C=CC3C(=O)N(c4ccccc4)C(=O)C3N2Nc2ccc([N+](=O)[O-])cc2)c2ccccc21` (stereo not given), for which the composite z-score in [1] came to 0.932; in assay [3], 0.0159; in [4], 0.386; in [5], 0.778; in assay [6] it was 2.22; in [7] it was 1.33. Moreover, the composite z-score in [8] was 1.34; in assay [9] it was -1.4; in assay [10], 0.823; in assay [11], 3.33; in assay [12], 0.981; in assay [13], 0.457. Moreover, the composite z-score is 0.916 in assay [14]; 0.347 in assay [15]; -0.105 in assay [16]; -0.719 in assay [18]; 1.45 in assay [19]. For the same compound, the composite Z-score in [2] was 0.406 (inactive). Further, the results for the z-score in assay [17] and in assay [20] were -1.02 and 1.08 (inactive), respectively.
